Where “and” joins values, the source holds several entries; their conditions need not be identical. Equal entries are not always repeated. Records with an inconclusive call do not appear. Calls of active or inactive are those of the source. Calls come from the whole dose curve; as a rule, active = well fitted activation curve with a large enough effect; inconclusive = small, poorly fitted or top-dose-only effect; inactive = flat fitted curve, though single readings scatter.
Potency is the fitted concentration of half-maximal effect.

This test in a line: qHTS assay for environmental chemicals that activate the Aryl hydrocarbon Receptor (AhR) signaling pathway (AID 651777). For activation: % of control where 0% means no effect. Note: nearly all actives have a fitted effect of over 15% in size. The settings on record: 1A2-DRE human hepatoma cells, luciferase, 24 h; activation: hits give high values. An excerpt: National Center for Advancing Translational Sciences [NCATS]
NIH Chemical Genomics Center [NCGC]
U.S. Environmental Protection Agency [EPA]
National Institutes of Environmental Health Sciences [NIEHS]
National Toxicology Program [NTP]
The Aryl hydrocarbon Receptor (AhR) plays a critical role in the development of cancer or neoplasm and its formation is most likely due to genetic mutations and the influence of environment. Exposure to environmental pollutants such as polycyclic aromatic hydrocarbons (PAH), their halogenated derivatives and heterocyclic amines causes the induction of phase I and II enzymes. The transcriptional activation of CYP1A2 is directly regulated by AhR.
A cell based assay (1A2-DRE cells, developed by Puracyp, Inc., CA) was used to assess the activation of AhR. Human hepatoma cells were stably transfected with the dioxin response element (DRE) and CYP1A2 promoter fused to a luciferase gene. Increased luciferase activity can be used to identify the compounds that cause the induction of CYP1A2 and AhR activation.
1,200 cells in 5 uL/well were dispensed into white wall/solid bottom 1536-well plates using a Multidrop Combi (Thermo Scientific) dispenser. Following transfer of 23 nL compound or DMSO vehicle by a pin tool, the plates were incubated 24 hr at 37 C and 5% CO2. 5 ul One-Glo (Promega) was then added to each well and following 30 min incubation at room temperature, luciferase activity was quantified on a ViewLux CCD-based plate reader.
On the technique in general: In qHTS, concentration-response curves come from the screen itself.
In the case of `Oc1cc(Cl)cc(Cl)c1`, the activation is 1.21% (inactive).
As for `CN(C)C(=O)Cl`, the activation was -0.443% (inactive).
Still for that read-out and setting: with `Clc1cccc(Cl)c1Cl` the figure was -1.51% (inactive) and 0.659% (inactive).
Same read-out and setting: as for `BrC(Br)Br`, the figure is 2.01% (inactive).
For `c1ccc2c(c1)ccc1cc3c(ccc4ccccc43)cc12`, the Potency was 2.82 µM (active).
Consider `OCCOCCO`, for which the activation is -0.842% (inactive).
Same read-out and setting: as for `Oc1cc(Cl)c(Cl)c(Cl)c1`, the figure is 1.76% (inactive); as for `COP(=S)(OC)SCn1nnc2ccccc2c1=O`, 2.58% (inactive) and 5.04% (inactive).
Same read-out and setting: as for `Nc1cc(Cl)cc(Cl)c1`, the figure is -0.276% (inactive); as for `C/C=C/CC#N`, -0.768% (inactive); as for `CN(C)c1ccc(N(C)C)cc1`, 12.9% (inactive).
The same measure, in the same setting: with `CN1CSC(=S)N(C)C1` the figure was -0.101% (inactive) and -0.0706% (inactive).
With `COC(=O)Nc1nc2ccccc2[nH]1`, the activation was 7.05% (inactive).
The same measure, in the same setting: with `C1CC2OC2CC1C1CO1` (stereo not given) the figure was 1.2% (inactive) and -1.91% (inactive); with `CCN(N=O)C(N)=O`, 0.0477% (inactive).
Same read-out and setting: with `Nn1cnnc1` the figure was 0.198% (inactive); with `CC(=O)NNc1ccccc1`, 2.76% (inactive); with `COc1ccc(C=O)cc1`, 0.954% (inactive).
As for `Cc1cc(-c2cc(C)c(N)c(C)c2)cc(C)c1N`, the Potency is 10 µM (active).
Take `C=CCO`: the activation is -0.568% (inactive).
On the same count and under the same terms, with `OCCCCO` the figure was -0.427% (inactive); with `CCCCCCCCCCCCCl`, 1.8% (inactive).
The same measure, in the same setting: as for `CC(C#N)CCC#N` (stereo not given), the figure is -0.458% (inactive); as for `O=[N+]([O-])c1cccc(O)c1`, 1.58% (inactive); as for `BrCC(Br)C1CCC(Br)C(Br)C1` (stereo not given), -0.172% (inactive).
In the case of `Nc1ccc(-c2ccc(N)cc2)cc1`, the activation was 11.6% (inactive).
Same read-out and setting: with `Oc1cc(Cl)c(Cl)c(Cl)c1Cl` the figure was 4.37% (inactive); with `O=[N+]([O-])c1ccc(Cl)c(Cl)c1Cl`, -1.85% (inactive).
In the case of `C[N+](=O)[O-]`, the activation is 0.25% (inactive).
The same measure, in the same setting: as for `ClC(Br)Br`, the figure is 0.329% (inactive); as for `O=[N+]([O-])c1ccc(O)c([N+](=O)[O-])c1`, 0.436% (inactive).
Still for that read-out and setting: as for `Cc1ccccc1[N+](=O)[O-]`, the figure is -1.35% (inactive).
The same measure, in the same setting: as for `CCOC(=O)CC(SP(=O)(OC)OC)C(=O)OCC` (stereo not given), the figure is 1.9% (inactive) and 4.95% (inactive); as for `Cc1cc(Cl)ccc1O`, 0.484% (inactive).
With `CCOP(=S)(OCC)Oc1nc(Cl)c(Cl)cc1Cl`, the activation is 12% (inactive).
Same read-out and setting: with `C=COC(C)=O` the figure was 1.36% (inactive).
Consider `O=[N+]([O-])c1ccccc1-c1ccccc1`, for which the activation was -0.891% (inactive).
Same read-out and setting: with `COc1c(C(C)(C)C)cc([N+](=O)[O-])c(C)c1[N+](=O)[O-]` the figure was 0.103% (inactive); with `Cl/C=C/Cl`, 0.896% (inactive); with `C(CCOCC1CO1)COCC1CO1` (stereo not given), 0.374% (inactive).

Values taken from PubChem BioAssay (NCATS).
